CtBP-E1A blk = blocks the CtBP interaction with E1A | AlphaScreen GST-E1A/His-CtBP binding, 1536-well; hits give low values | activity change, % (concentration not given with the values) | hit rate 0.49% among 340,000; in the data active = activity change below about -65%; inconclusive = mostly about -30% to -63%
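In 5 uL wells, 23 nL compound meets equimolar GST-E1A and His-CtBP (5X stock 125 nM each) for 2 h, 37 °C. Beads (5X, 50 ug/mL) then 1 h, 37 °C, dark.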
HP1b chromo inh = inhibitors of HP1-beta chromodomain binding to methylated histone tails; Potency, µM (doses to about 114 µM), hits mostly inhibitors; AlphaScreen HP1-beta / biotin-H3K9me3 peptide binding; hit rate 0.56% among 390,000; also: nearly all actives have a fitted effect of over 70% in size
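HP1-beta protein (50 nM final) preincubated 30 min at room temperature with biotinylated H3(1-18)K9me3 peptide (50 nM) in PBS pH 7.4, 0.01% Tween-20, then compound added for 30 min. AlphaScreen streptavidin donor/nickel chelate acceptor beads (10 ug/mL final), 30 min dark, luminescence read.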
G9a block = G9a (human) methyltransferase inhibition. Potency, µM (series often up to 102 µM), hits mostly inhibitors. Q96KQ7. hit rate 8.8% among 350,000. G9a H3K9 monomethylation, AlphaScreen, 2 h; also: nearly all actives have a fitted effect of over 75% in size
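Quantitative HTS format: methyltransferase activity on a biotin-tagged H3K9 peptide is measured by AlphaScreen, using a rabbit anti-monomethyl-H3K9 antibody with streptavidin donor and anti-IgG acceptor beads. Final levels are 20 nM enzyme, 500 nM peptide, 20 uM SAM; 2 h RT.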
Six1-Eya2 blk = inhibitors of human Six1/Eya2 interaction. AlphaScreen GST-Six1/His-Eya2 binding, biochemical; hits give low values. activity change, % (test concentration not listed). hit rate 0.56% among 360,000. AID 651725; in the data active = activity change below about -65%; inconclusive = mostly about -30% to -63%
Target sequence (O00167 whole entry, looked up): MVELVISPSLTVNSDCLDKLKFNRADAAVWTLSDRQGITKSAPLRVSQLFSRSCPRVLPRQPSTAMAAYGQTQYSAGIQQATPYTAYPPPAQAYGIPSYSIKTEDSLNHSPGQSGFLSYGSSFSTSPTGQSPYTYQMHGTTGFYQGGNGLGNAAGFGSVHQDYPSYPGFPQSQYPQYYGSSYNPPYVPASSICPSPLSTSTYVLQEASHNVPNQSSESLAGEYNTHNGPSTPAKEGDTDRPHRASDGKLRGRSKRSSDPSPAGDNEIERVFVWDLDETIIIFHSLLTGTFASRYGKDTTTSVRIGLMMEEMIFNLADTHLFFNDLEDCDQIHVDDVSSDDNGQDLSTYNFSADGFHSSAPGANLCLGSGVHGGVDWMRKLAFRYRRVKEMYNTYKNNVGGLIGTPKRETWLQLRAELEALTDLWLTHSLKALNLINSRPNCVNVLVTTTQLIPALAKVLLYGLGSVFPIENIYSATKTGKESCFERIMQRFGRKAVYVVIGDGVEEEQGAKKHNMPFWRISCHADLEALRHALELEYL
Target sequence (Q15475 whole entry, looked up): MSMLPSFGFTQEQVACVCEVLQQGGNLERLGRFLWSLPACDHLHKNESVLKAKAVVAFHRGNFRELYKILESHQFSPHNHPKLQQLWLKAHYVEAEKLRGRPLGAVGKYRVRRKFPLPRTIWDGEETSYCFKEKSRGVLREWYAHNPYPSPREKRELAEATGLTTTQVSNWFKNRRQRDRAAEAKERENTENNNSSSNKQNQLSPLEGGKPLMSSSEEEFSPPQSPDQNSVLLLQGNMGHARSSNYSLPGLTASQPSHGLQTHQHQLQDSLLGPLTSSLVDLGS
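AlphaScreen luminescence read after one hour at 37 °C in darkness. Pin-transferred compounds met GST-Six1 and His-Eya2 protein (5X stock 250 nM/500 nM) plus glutathione donor and Ni-chelate acceptor beads (5X, 50 ug/mL).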
BAZ2B block = BAZ2B (human) inhibition. Potency, µM (titrated, usually from 114 µM), actives largely listed as inhibitors. AID 504333. hit rate 4.4% among 360,000. Q9UIF8. AlphaScreen BAZ2B-H3K14Ac peptide displacement; also: nearly all actives have a fitted effect of over 60% in size
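Inhibition is scored as reduced AlphaScreen emission. The BAZ2B/b-H3(5-23)K14Ac complex (50 nM each) in PBS pH 7.4, 0.01% Tween-20 meets compound (up to 110 uM) for 30 min at RT before bead addition.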
JMJD2A Tudor inh = blocks the human JMJD2A Tudor domain. AlphaScreen JMJD2A-Tudor / H3K4me3 peptide binding. Potency, µM (doses to about 114 µM), most hits filed as inhibitors. O75164. hit rate 4.4% among 390,000. AID 504339; also: nearly all actives have a fitted effect of over 50% in size
A number is an active result; n = inactive; u = inconclusive; x = not tested or not shown; [ ] = another dose, or the depositor's remark. Rows were chosen to be rich in hits. Some 10% of all compounds tested hit in one or more screens of this group. Unless noted, calls follow the shape of the dose curve; as a rule, active = well fitted inhibition curve with a large enough effect; inconclusive = small, poorly fitted or top-dose-only effect; inactive = no such curve, though single readings can be large or run the other way.

SMILES	CtBP-E1A blk	HP1b chromo inh	G9a block	Six1-Eya2 blk	BAZ2B block	JMJD2A Tudor inh
COc1ccc(C(=O)NCC(=O)N2CCN(c3ccc(F)cc3)CC2)cc1	n	n	n	n	n	n
CC(C)C[C@H](NC(=O)Nc1ccc2c(c1)OCCO2)C(=O)O	n	n	n	n	n	n
COc1cccc(C(NC(C)=O)c2nc(-c3cccc(C#N)c3)cs2)c1 (centres undefined)	n	x	x	n	x	x
Cc1cccc(C)c1NC(=O)Cn1c(=O)cc(C)c2c(C)nn(-c3cccc(Cl)c3C)c21	x	n	n	x	n	n
Cc1cccc(OCCOCCn2c(-c3ccc(Cl)cc3)nc3ccccc3c2=O)c1C	x	n	n	x	n	n
O=[N+]([O-])c1cccc(S(=O)(=O)N2CCN(S(=O)(=O)c3ccc4c(c3)OCCO4)CC2)c1	x	x	x	x	x	n
CN1C(=O)c2oc3ccccc3c(=O)c2C1c1cccnc1 (centres undefined)	n	n	x	n	x	n
CC/C(=N/Nc1ccccc1)c1cnnc(-c2ccccc2)n1	n	n	7.08µM	n	n	n
CCSc1oc(-c2cccs2)nc1S(=O)(=O)c1ccc(Br)cc1	x	n	n	x	n	n
CCCCCCCCCCCCCCCCCC(=O)OCC(C)O (centres undefined)	x	x	25.1µM	x	x	x
CCCOc1ccc(C2c3c(oc4ccccc4c3=O)C(=O)N2c2nc(C)c(C(=O)OCC)s2)cc1 (centres undefined)	x	n	n	x	n	n
COc1ccc2c(C)c(CC(=O)N3CCN(C(=O)C4COc5ccccc5O4)CC3)c(=O)oc2c1C (centres undefined)	n	n	n	n	n	17.8µM
COc1ccc(N2C(=O)c3ccccc3C2=O)cc1	n	n	n[12.7 µM]	n	n	n
COc1ccc(C2=CSC3=NCCN23)cc1	n	n	n[2.33 µM]	n	n	n
CCN(CC)CC(=O)NN(Cc1ccccc1)c1ccccc1	n	u	28.2µM	n	79.4µM	17.8µM
O=[N+]([O-])c1cc(/C=N/O)ccc1Sc1ccccc1	n	n	u	n	50µM	56µM
C[C@H]1c2cccc(O)c2C(O)=C2C(=O)[C@]3(O)C(O)=C(C(N)=O)C(=O)[C@@H](N(C)C)C3[C@@H](O)C21 (some centres undefined)	n	n	10µM	n	10µM	22µM
CC1CCN(S(=O)(=O)c2ccc3c(c2)N(CC(=O)N2CCN(c4ccc(Cl)cc4)CC2)C(=O)CO3)CC1	x	n	n	x	n	n
Cc1nn(Cc2ccc(C(=O)NN)cc2)c(C)c1Cl	n	n	n	n	n	n
Cc1ccc(/C=C/C(=O)OCC(=O)Nc2cccc(S(=O)(=O)N(C)C)c2)o1	n	n	u	n	79.4µM	n
CCN(CC)c1ccc(NC(=O)Cn2cc3c(n2)CCCC3)c(C)c1	x	n	10µM	x	n	u
COc1ccccc1N(CC1CO1)S(=O)(=O)c1ccc(C)cc1 (centres undefined)	n	n	n	n	n	n
CCOc1ccc(C(=O)N2CCN(S(=O)(=O)c3cccs3)CC2)c(OCC)c1	n	n	x	n	n	n
CC(Sc1nnc(-c2ccc(OC(F)F)cc2)n1N)C(=O)NCC1CCCO1 (centres undefined)	n	n	u	n	n	n
O=C(Nc1nnc([C@@H]2C[C@H](O)[C@@H](CO)O2)s1)NC(c1ccccc1)c1ccccc1	n	x	x	n	x	x
SMILES	CtBP-E1A blk	HP1b chromo inh	G9a block	Six1-Eya2 blk	BAZ2B block	JMJD2A Tudor inh
Cc1ccn2c(Nc3ccc4c(c3)OCCO4)c(-c3ccc(Cl)s3)nc2c1	x	u	u	x	n	u
CCOc1ccccc1CNc1ncnc2onc(-c3ccc(F)cc3)c12	x	n	n	x	n	n
CCn1c(SCC(=O)N/N=C/c2ccc(C)o2)nnc1-c1ccc(C)cc1	n	n	44.7µM	n	n	u
CN1CCN(c2cc(N3CCN(C(=O)c4ccco4)CC3)c3c4c(onc24)-c2ccccc2C3=O)CC1	x	u	35µM	u	16µM	40µM
C[C@@H](C(=O)O)[C@H]1C[C@]1(C)[C@H](NC(=O)OCc1ccccc1)c1ccccc1	n	n	79µM	n	n	n
O=C(NCc1ccncc1)[C@@H]1CCCN1C(=O)[C@H]1CCCN1C(=O)c1cccc(Cl)c1	n	x	x	n	x	x
CC(=O)CC(=O)Nc1ccc(Cl)cn1	n	n	x	n	n	n
Cc1cc(NC(=O)NC2(C(F)(F)F)Oc3ccc(Cl)cc3O2)no1 (centres undefined)	n	n	7.9µM	n	n	u
CN(C)c1ccc(NC(=O)CCn2c(=S)oc3ccccc32)cc1	n	n	u	n	25.1µM	u
CN(C)c1ccc(C2NC(=O)c3ccccc3N2)cc1 (centres undefined)	n	n	x	n	n	n
O=C(c1ccco1)N1CCN(CCCCN2C(=O)c3ccccc3C2=O)CC1	n	n	n	n	n	n
O=c1[nH]cnc2c1sc(=S)n2-c1ccccc1	n	n	2.24µM	n	n	89.1µM
c1ccc2c(C3=NNC(=NC4CC4)SC3)c[nH]c2c1	n	n	12.6µM	n	n	n
Cc1cc(/C=N/n2cnnc2)c(C)n1-c1ccc(Cl)cc1	n	n	14µM	n	n	n
COC(=O)c1ccc(CN2C(=O)c3ccccc3C2=O)cc1	n	n	n	n	n	n
COc1ccc(C(=O)CC(=O)c2ccc(F)cc2)cc1	x	n	x	n	x	n
COc1ccc(N2CCN(C(=O)C3Cc4ccccc4CN3C(=O)c3ccccc3)CC2)cc1 (centres undefined)	n	n	50µM	n	u	n
Cc1cc2c(s1)c1cnn(Cc3ccc(OC(F)F)cc3)c(=O)c1n2C	x	x	x	x	x	n
COc1cc(C(=S)N2CCOCC2)ccc1OS(=O)(=O)c1ccc(C)cc1	n	n	n	n	n	n
c1coc(CNc2ncnc3c2oc2ccccc23)c1	n	n	56µM	n	u	n
O=C(CSc1nc2ccccc2s1)N/N=C/c1ccccc1C(=O)O	n	n	n	n	n	n
Cc1ccccc1N=Nc1ccc(O)c2ncccc12	n	u	u	u	7.9µM	u
Cc1cc(C)c2cc3c(N)c(C(=O)N4CCc5ccccc5C4)sc3nc2c1	n	n	10µM	n	n	n
Cc1ccc(S(=O)(=O)N2CCCCC2C(=O)N2CCN(Cc3ccccc3)CC2)cc1 (centres undefined)	n	n	11µM	n	u	n
c1ccc(Oc2nc(NC3CCCCC3)c3[nH]cnc3n2)cc1	x	x	n	x	x	x
